Test results taken from the supplement of paper PMC8877412.
Structures can show the parent of a compound that is named as a salt. ± gives the uncertainty stated by the source.

system: NCC-PMP1-C1; experiment: cell viability relative to DMSO control; higher = less growth inhibition; details: 10 µM; 72 h
Method: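 NCC-PMP1-C1 pseudomyxoma peritonei cells were seeded in 384-well plates coated with Matrigel and MEF (1e4 cells). Viability was read after 72 h by CCK-8 and expressed as % of the DMSO control, mean ± SD of duplicates.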

SMILES	cell viability [%]
Cn1c(CCCC(=O)O)nc2cc(N(CCCl)CCCl)ccc21 [Bendamustine HCl]	127 ± 6
Cc1c(N)nc(C(CC(N)=O)NCC(N)C(N)=O)nc1C(=O)NC(C(=O)NC(C)C(O)C(C)C(=O)NC(C(=O)NCCc1nc(-c2nc(C(=O)NCCC[S+](C)C)cs2)cs1)C(C)O)C(O[C@@H]1O[C@@H](CO)[C@@H](O)[C@H](O)[C@@H]1O[C@H]1O[C@H](CO)[C@@H](O)[C@H](OC(N)=O)[C@@H]1O)c1cnc[nH]1 (some centres undefined) [Bleomycin Sulfate]	80.5 ± 1.4
O=P1(N(CCCl)CCCl)NCCCO1 (centres undefined) [Cyclophosphamide Monohydrate]	107 ± 9.1
COCC1(CO)C(=O)C2CCN1CC2 (centres undefined)	115 ± 8.3
CC(=O)OC12COC1CC(O)C1(C)C(=O)C(O)C3=C(C)C(O)CC(O)(C(OC(=O)c4ccccc4)C21)C3(C)C (centres undefined) [10-Deacetylbaccatin-III]	94.7 ± 12
O=C(O)CCCc1ccc(N(CCCl)CCCl)cc1 [Chloroambucil]	87 ± 20
C/C=C(\C)C(=O)N[C@@H](c1ccccc1)[C@@H](O)C(=O)O[C@H]1C[C@@]2(O)[C@@H](OC(=O)c3ccccc3)[C@@H]3[C@]4(OC(C)=O)CO[C@@H]4C[C@H](O)[C@@]3(C)C(=O)[C@H](OC(C)=O)C(=C1C)C2(C)C [Cephalomannine]	74.9 ± 6.8
NCCCNCCSP(=O)(O)O [Amifostine]	95.3 ± 16
N.N.[Cl][Pt][Cl] [Cisplatin]	102 ± 3.3
C=CCN1CC[C@]23c4c5ccc(O)c4O[C@H]2C(=O)CC[C@@]3(O)[C@H]1C5 [Naloxone HCl]	1.93 ± 1.3
CC[C@@]1(O)C(=O)OCc2c1cc1n(c2=O)Cc2cc3ccccc3nc2-1 [Camptothecin]	82.2 ± 14
O=C1C2CCN(CC2)C1(CO)CO	78.8 ± 3.1
C=C1C[C@@H]2[C@H](CC[C@]3(C)C(=O)CC[C@@H]23)[C@@]2(C)C=CC(=O)C=C12 [Exemestane]	138 ± 5.7
O=P1(NCCCl)OCCCN1CCCl (centres undefined) [Ifosfamide]	106.5 ± 0.13
